Screening results from PubChem BioAssay.
Only a selection was taken, and hits are over-represented in it overall.
Pf Dd2 growth = inhibitors of Plasmodium falciparum Dd2 growth. Potency, µM (doses to about 28.9 µM), inactives show top-dose activity, negative = inhibition, usual class: inhibitors. AID 1347417. 120,000 compounds, 4.3% hits. P. falciparum Dd2 growth, SYBR Green, 72 h; active means well fitted inhibition curve with a large enough effect;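 further: plate controls were DMSO vehicle for no effect and reference drug for full effect; nearly all actives have a fitted effect of over 65% in size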
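Infected erythrocytes (Dd2, 0.3% parasitemia, 2.5% hematocrit final) are added to compound in RPMI-1640/Albumax II medium, grown 72 h at 37C in low oxygen, then lysed with saponin/Triton-X containing SYBR Green and read by fluorescence.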
The depositor's hits bear a star; i = inactive; [ ] = another dose, or the depositor's remark. Potency means the concentration at half of the fitted maximal effect.

SMILES	Pf Dd2 growth
CC(C)S(=O)(=O)N1CCC2(CC1)NCCc1c2[nH]c2ccccc12	-24.1%
CCC(=O)N(C1CCOCC1)C1CCN(S(=O)(=O)c2cccnc2)CC1	-15.7%
COc1ccc2cc1Nc1ccc(cc1)C[C@H](NCC1CC1)C(=O)N(C)[C@@H](C(=O)NCc1ccccc1)C2	-25.4%
O=C(N[C@@H]1CN(Cc2cccc(F)c2)C[C@H]1CO)c1ccccc1	i
Cc1cccc(OCCc2noc(C3CCN(C(=O)NC(C)(C)C)C3)n2)c1 (stereo not given)	-23.5%
COC[C@@H]1CN(C(=O)CCc2c(C)n[nH]c2C)C[C@H]1c1ccncc1	18.2%
COCCN(C)C[C@@H]1CN(C(=O)c2ccc(=O)n(C)c2)C[C@@H]1CO	-23.9%
Cn1ccnc1CN1CCN(CC2(O)CCNC2)CC1 (stereo not given)	-11.3%
Cc1cccc(OCC(=O)N2C[C@@H](CO)[C@H](c3nc(C4CC4)no3)C2)c1	-21.2%
COc1ccc(N2CCN(C(=O)c3c(C)nn(-c4ccc(F)cc4)c3-n3cccc3)CC2)cc1	10.4%
C#C[C@H]1CN2CC[C@H]1C[C@@H]2CNS(=O)(=O)c1cccs1	8.91µM*
Cc1ccc(C(=O)NC2CCN(c3ccc(F)cc3)C2=O)s1 (stereo not given)	-17.8%
CCC(=O)N1Cc2ccccc2CC2(CCCN2Cc2ccccn2)C1 (stereo not given)	4.8%
O=C(NCc1ccc(F)cc1)c1nc(-c2cc(Cl)cc(Cl)c2)c2ccccn12	10µM*
CNC(=O)[C@@H]1C[C@H](n2cc(CNC(=O)Nc3cc(F)ccc3F)nn2)CN1	2.2%
CC(=O)N1CC2(Cc3ccccc31)CN(C(=O)C(C)(C)C)C2	-37.5%[44.1 µM]
CC(=O)N1CCN([C@H]2[C@@H]3OC[C@@H](O3)[C@@H](NC(=O)Nc3cccc(C(F)(F)F)c3)[C@@H]2O)CC1	-15.1%
COc1cccc(CN2C[C@@H]3C(=O)N(CCN4CCc5ccccc5C4)C(=O)[C@@H]3C2)c1OC	7.08µM*
CC(C)C(=O)N1CCCC2(Cc3ccccc3CN2[S+](=O)([O-])c2ccccc2)C1 (stereo not given)	-19.1%
COc1ccnc(-c2nnc3ccc(N(C)CCN(C)C)nn23)c1	16.3%[44.1 µM]
Cc1ccc(C(=O)NC2CCN(c3ccc(=O)n(C)n3)CC2)cn1	i
COCc1cc(C[C@H]2CNCC[C@H]2CC(=O)N2CCN(c3ccccc3OC)CC2)no1	-21.4%
C#C[C@H]1CN2CC[C@H]1C[C@@H]2COC(=O)Nc1ccc(OC(F)(F)F)cc1	11.2µM*
C=C[C@H]1CN2CC[C@H]1C[C@@H]2CNS(=O)(=O)Cc1ccccc1	7.08µM*
CC[C@H]1CN2CC[C@H]1C[C@@H]2CNS(=O)(=O)c1ccccc1	i
SMILES	Pf Dd2 growth
CCn1nccc1C(=O)N1CCCC2(C=Cc3ccccc3O2)CC1 (stereo not given)	-14.0%
COc1ccc(-c2noc(-c3nc(-c4cc(OC)c(OC)c(OC)c4)no3)n2)cc1OC	33.3%
CC1=C[C@@H](CNC2CCN(C)CC2)[C@H](C(C)C)C[C@H]1Cc1nc2ccc(F)cc2[nH]1	-21.8%[44.1 µM]
CCOc1cccc(C2c3c(oc4ccc(F)cc4c3=O)C(=O)N2CCc2ccc(OC)cc2)c1 (stereo not given)	2.0%
Cc1cc(C)nc(N2C[C@H]3OC(=O)N(CCc4ccc(F)cc4)[C@H]3C2)n1	4.6%
CSc1nc(Nc2cccc(C)c2)c(C#N)c(-c2ccccc2)n1	1.8%
C[C@]1(CO)[C@H]2Cc3sc(NC(=O)c4ccco4)nc3[C@@H](CC(=O)Nc3ccccc3)[C@]2(C)CC[C@H]1O	7.08µM*
CSc1cccc(NC(=O)NC[C@H]2C[C@@H]3CCN2C[C@@H]3CN2CCSCC2)c1	10µM*
Cc1nc2ncccn2c1C(=O)N1CCNCC(C(=O)O)C1 (stereo not given)	5.6%
Cc1ccccc1Cn1c(CN2CCC(C(=O)NCCN(C)C)CC2)cc2ccccc21	1µM*
C#C[C@H]1CN2CC[C@H]1C[C@@H]2CNS(=O)(=O)c1cccc(F)c1	8.91µM*
O=C(NC1CCCN(C(=O)C2CC2)C1)c1cccc(Cn2cccn2)c1 (stereo not given)	2.4%
CS(=O)(=O)N1C[C@H]2CCN(C(=O)c3cc(Cl)ccc3F)C[C@H]21	9.8%
Cn1nc(-c2cccs2)cc1[C@H]1CN2CC[C@H]1C[C@@H]2COC(=O)Nc1cccc(C(F)(F)F)c1	-7.9%
CCc1c(C(=O)N[C@@H]2COCC[C@H]2OCc2ccccn2)csc1C	-17.9%
Cc1nn2c(c1-c1ccccc1Oc1ccccc1)N(C(=O)Cc1ccc3c(c1)OCO3)CCC2	-8.9%
O=C(CCc1nc2ccccc2[nH]1)N1[C@H]2CC[C@@H]1c1cnc(-c3ccc(F)cc3)nc1C2	11.2µM*
O=C(Cn1nc2n(c1=O)CCCCC2)N1CCN(c2ccc(F)cc2)CC1	32.4%
O=C(NCCc1ccc(Cl)cc1)c1nc(-c2ccc(F)cc2)c2ccccn12	10.8%
O=C1N(Cc2ccc(F)cc2)C[C@H]2CN(Cc3ccccn3)CCN12	i
COc1ccc(NC(=O)c2sc3nc(C)c(C(=O)Nc4ccc(C)cc4C)c(-c4sccc4C)c3c2N)cc1	3.16µM*
Cc1ccc(C(=O)N2CCCCC2C(=O)Nc2cccc(-c3nnc(C)s3)c2)cn1 (stereo not given)	-19.4%
Cc1nc(-c2ccccc2)cc([C@H]2CN3CC[C@H]2C[C@@H]3CNC(=O)C2CC2)n1	i
COc1cccc(N2C(=O)NC(=NC3CCCC3)C23CCCN(Cc2ccsc2)C3)c1 (stereo not given)	8.91µM*
CCOc1ccc(Nc2nc(Nc3ccc(OCC)cc3)nc(N3CCOCC3)n2)cc1	-14.9%
SMILES	Pf Dd2 growth
N#Cc1csc(N2CC3CCC(C2)N3CC(F)(F)F)n1	i
COc1ccc(C2Cn3nnc(C(=O)NCc4cccc(C(F)(F)F)c4)c3CO2)cc1 (stereo not given)	i
CC(C)C(=O)N1Cc2ccccc2CC2(CCCCN2Cc2ccccn2)C1 (stereo not given)	12.6µM*
c1ccc2c(c1)OCC(CCNc1ncncn1)O2 (stereo not given)	3.8%
Cc1ccc(CN2CCC3(CC2)OC(=O)N(Cc2ccc(O)cc2)C3(C)c2ccccc2)o1 (stereo not given)	i
COc1cccc(CN2Cc3nc(-c4cc(Cl)ccc4OC)ccc3OCC2=O)c1	-20.0%[44.1 µM]
CCOC(=O)c1cc(-c2ccccc2)n(CCC(=O)Nc2cc(C)cc(C)c2)c1C	3.16µM*
COc1ccccc1NC(=O)c1sc2nc(N3CCOCC3)c3c(c2c1N)CC(C)(C)OC3	-3.3%
COc1ccc(OC)c(-c2cnc3[nH]cc(CC(=O)NCc4cccnc4)c3c2)c1	i
COc1ccc(Cl)cc1Nc1ncnc2c1c(-c1ccccc1)cn2-c1ccccc1	-4.4%
CCN1CC2(CCN(C(=O)CC(Cc3ccccc3)c3ccco3)CC2)CC1=O (stereo not given)	-4.9%
Cc1nc(-c2ccccc2Br)cc([C@H]2CN3CC[C@H]2C[C@@H]3CNC(=O)NC2CCCCC2)n1	i
CN(C)C(=O)c1noc2c1CN(C(=O)C1COc3ccccc3C1)CC2 (stereo not given)	-8.0%
COc1ccc(CN2CCn3c(nn(-c4ccc(C(F)(F)F)cc4)c3=O)C2)cc1	-6.5%
COc1ccccc1-c1nc2cc(NC(=O)c3ccccc3Cl)ccc2o1	1.2%
O=C(NC1CCN(c2cc(-c3ccc(F)cc3)[nH]n2)C1)c1ccncc1 (stereo not given)	-19.2%
COc1cccc(C(=O)NC(c2ccc(Cl)cc2)c2cc(Cl)c3cccnc3c2O)c1 (stereo not given)	3.16µM*
CC1CCCCN1Cc1c(O)ccc2c(=O)c(-c3ccc(Cl)cc3)coc12 (stereo not given)	2.24µM*
